Our source for the median seed-adjusted z-score values is PubChem BioAssay AID1347426 (Functional Genomics Laboratory (NCATS/FGL), 2020).

Screen size: about 31,000 sequences; about 1,400 (4.5%) were called active. The entries come from a sample that favours actives as a whole. A number with no mark means an inactive call.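 The calls were made as follows: active = median seed-adjusted z-score above 1 or below -1; inactive = the rest.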

The nature of the experiment: Novel Modifiers of Survival Motor Neuron (SMN) Protein: Gene Identification via Genome-wide siRNA Screen.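 Also: luminescence tracks full-length SMN protein made from the SMN2 reporter.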 The settings on record: HEK293T SMN2-luciferase reporter, siRNA knockdown, 72 h; actives lie on both sides. An outline of the steps:
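Steps: spot 1 pmol siRNA, add Lipofectamine RNAiMax in serum-free DMEM, seed HEK293T SMN2–luciferase reporter cells; incubate 72 h at 37 °C; add ONE-Glo; normalize luminescence to control siRNA, log10, MAD. Candidates: |MAD| > 1.0.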
(A reporter such as luciferase makes a cellular process visible.)
Turning to CCAUCUGUUUGAACUUAGATT against TLR5, the median seed-adjusted z-score was 0.

With CGGCUAUGACAAGUCAAUATT against PKDREJ, the median seed-adjusted z-score was 0.376.

Consider CCAGAAAGCUUCAUCCACATT against MC1R, for which the median seed-adjusted z-score is -0.64.

Consider CCACUAGCUGAUUACUAUATT against MED6, for which the median seed-adjusted z-score was -2.15 (active).

On to GAACAUUGGUUCUUAGAGATT against MKRN2, for which the median seed-adjusted z-score was 0.

Consider AGGAGAAUGUGAUCCGAGATT against TXNDC14, for which the median seed-adjusted z-score was -2.39 (active).

On to CCAUGCUCCAGUUAUCUUUTT against SLC10A6, for which the median seed-adjusted z-score is -0.803.

For the sequence CAACCUAUCAUAUCUGUUUTT against SLC22A16, the median seed-adjusted z-score was 0.0878.

On to CCCAAGACGUUCACCGUGATT against NF2, for which the median seed-adjusted z-score is -0.543.

Consider GCACCAAGCAUUAUGAAAATT against SDCBP, for which the median seed-adjusted z-score was 0.0325.

With CAUUCGGUAUUUUAUUCUATT against SNRPD1, the median seed-adjusted z-score was -2.97 (active).

As for GAUUGUCAAUGGGUGUAUUTT against AOF1, the median seed-adjusted z-score is -0.211.

For CAGUGGAUCUAUAUGAACATT against KIT, the median seed-adjusted z-score was -0.686.

For the sequence GGUGCUACAUCCUAGAGAATT against SULF2, the median seed-adjusted z-score is -0.109.

Regarding GGAGUGCGAUGGACAAUUUTT against LCT, the median seed-adjusted z-score is 0.411.

For CCAAUACAGUGGAACCUAUTT against ATXN1, the median seed-adjusted z-score is -0.024.

Regarding CCAAAAUUGAAGUAAUAGATT against GTF2E2, the median seed-adjusted z-score is -1.32 (active).

With CCUCAUUUGUCUACACCAUTT against RAD51L1, the median seed-adjusted z-score was 0.

For CGACUACAUGUUCAAGAUUTT against RAB3A, the median seed-adjusted z-score is -0.0787.

On to CUAUCAGGGAAAUUACGUATT against ZNF713, for which the median seed-adjusted z-score was -0.0652.

GAACAACCUGGAGAAAUAUTT against ENDOG: the median seed-adjusted z-score was -0.336.

With GUUCUACCGUGGACAGCAATT against CLCN1, the median seed-adjusted z-score was 0.314.

Turning to GCAAAACGGAGGAUUGAGATT against EIF5B, the median seed-adjusted z-score was 1.68 (active).

For the sequence GGAGGGACAAGAUCAACAATT against USF2, the median seed-adjusted z-score is 0.352.

GGACCACUAUUUACAGCAATT against FUCA2: the median seed-adjusted z-score is 0.562.

Regarding GAAUUUGUAUGAGAGCAUUTT against CYTH3, the median seed-adjusted z-score was 0.196.

Regarding CAACUGUUCCAACAACAAUTT against HAVCR1, the median seed-adjusted z-score was -0.306.

Consider CAACGGCUCUUAGACCACATT against SPRY4, for which the median seed-adjusted z-score was -1.23 (active).

Turning to GGAUGUUUUCGAAACGCAUTT against BRDT, the median seed-adjusted z-score is -0.357.

With GGAAUUAUUACAAGGUAAATT against EIF3E, the median seed-adjusted z-score was 0.549.

GGUUAUGAACUUUGGAUAATT against GPR103: the median seed-adjusted z-score is 0.

For the sequence CAACCAACAUUUACAUAUUTT against OPRK1, the median seed-adjusted z-score is -1.08 (active).

In the case of GGGAUGUUCUUAGAAGUUUTT against BIK, the median seed-adjusted z-score is 0.0492.

With GAUUGUCUCUUUAGUGGAATT against TGDS, the median seed-adjusted z-score was -0.196.

Consider CGCAGGUUCUACCAGAUGATT against HS3ST6, for which the median seed-adjusted z-score is 0.

As to GCUCGAUCCCUGCAGAUUATT against LCOR, the median seed-adjusted z-score is -0.0435.

In the case of GACUUGCCCUUACUGCAAATT against RNF175, the median seed-adjusted z-score is 0.127.

With CCACCUUGCAGAAAACCGATT against ITPR3, the median seed-adjusted z-score is -1.28 (active).

Consider GCACUUUAGAAUCACACGATT against TRMT6, for which the median seed-adjusted z-score was 0.069.

Take GGAGUAAACCUCACUGACATT against TMPRSS5: the median seed-adjusted z-score is 1.25 (active).

For the sequence CGGAGAAGAUGUUCGCCGATT against SIL1, the median seed-adjusted z-score is 0.0292.

With CAGGCUUUGUUAGACGUAATT against ZNF157, the median seed-adjusted z-score is 0.137.

For CAAUAGUCCUGAGACCGAATT against MYST3, the median seed-adjusted z-score is -0.49.

GCAGCUAUUUGUCUCCGAATT against USP43: the median seed-adjusted z-score is 0.

In the case of GAACGUAGAAUGAAAGUAATT against PSMC1, the median seed-adjusted z-score was -2.23 (active).

Take CGAUCGCAAGUACCACGAATT against ATP8B1: the median seed-adjusted z-score was 0.357.

Consider CGAAGUGAGUGAUAACAGUTT against RNF157, for which the median seed-adjusted z-score was 0.0197.

Take GGCCUAACCAUAUGCCUAUTT against SS18: the median seed-adjusted z-score is 0.34.

For CGGCAAUUGUUGACGUGAATT against TXNDC11, the median seed-adjusted z-score was 0.642.

For CUUCAUAUCUCUUUACGUATT against PIGW, the median seed-adjusted z-score was -0.242.

As to CAGUCCCUCUAUCACAUAUTT against ERH, the median seed-adjusted z-score is -1.25 (active).

For GAAACACGUCAGUCCUAAUTT against LHX8, the median seed-adjusted z-score was 0.

For the sequence GCUCCGCAAAUGUGGUUGATT against ZNF714, the median seed-adjusted z-score is 0.

As to CUACUUCCGCAACCAGCUATT against UNC119, the median seed-adjusted z-score is 0.171.

As for CGGUGAACGGGUUGGAGAATT against PAX9, the median seed-adjusted z-score is -1.16 (active).

In the case of GACUUUCACAGUUCACCGATT against KCTD3, the median seed-adjusted z-score is 0.603.

Turning to CCAUGAGUGUGACUCUCAATT against ZNF599, the median seed-adjusted z-score is 0.0896.

For the sequence GGAGUUAUCUGGUGACAAUTT against UROS, the median seed-adjusted z-score was -0.248.

On to GACCGUUUAAUGAAGCUUUTT against SPTLC2, for which the median seed-adjusted z-score was 0.

For UGACCAUCGUCUACAAGAATT against COPZ2, the median seed-adjusted z-score is -1.23 (active).

On to CCAGCAUGGUUACUACGAATT against TRAIP, for which the median seed-adjusted z-score was -0.018.

Consider CCAUUGUAGUCUCUCCUCUTT against RECQL5, for which the median seed-adjusted z-score is 0.

For the sequence CAGAGACCCUUGAUAAACUTT against PIK3AP1, the median seed-adjusted z-score is 0.0678.

On to GCUGCUUCAGACUACCAAATT against TXNDC9, for which the median seed-adjusted z-score is -0.176.

In the case of CAGACUACCCUGAUAGUUUTT against FLVCR1, the median seed-adjusted z-score is 0.197.

On to GAAACGAACUGGGCAGUAUTT against FGF2, for which the median seed-adjusted z-score is 0.0208.

In the case of CCAAACCACUACAACCCUUTT against RPP21, the median seed-adjusted z-score was -1.09 (active).

GGACAGACACGUCAGCAAATT against TMEM171: the median seed-adjusted z-score is 0.278.

On to CAUCCGACAUUGAAGUUGATT against B2M, for which the median seed-adjusted z-score is -0.367.

GGUUCACGGUUCAAAAUCATT against SLC25A24: the median seed-adjusted z-score was -0.0384.

Regarding GGGAGACGAUUGUUCAUCATT against XPA, the median seed-adjusted z-score was 2.03 (active).

In the case of GCAGAGGAGUCAAUGCUAUTT against ARL8B, the median seed-adjusted z-score was -0.477.

In the case of GGGUUUUAGUAACCUUAGATT against SUCNR1, the median seed-adjusted z-score was 0.

Regarding CAGAAUAAAUCACACCCUATT against INSL3, the median seed-adjusted z-score is -0.037.

In the case of GCAGUUAUUGGUACUAAUATT against MOAP1, the median seed-adjusted z-score is 0.0405.

In the case of CUGUCCGUAUGAUUACAAATT against ZFAND5, the median seed-adjusted z-score is 0.0289.

Consider GAGGCUUCAUUUUAGAAGATT against XPA, for which the median seed-adjusted z-score was 2.03 (active).

On to CCAGGAGAUCUUUGCCUUUTT against SLC4A3, for which the median seed-adjusted z-score was -0.7.

ACCACGCAUUAAAACCAAATT against PRKCE: the median seed-adjusted z-score was 0.568.

In the case of GAUCCAUACUUGGAUGAUATT against PAIP1, the median seed-adjusted z-score is -0.0178.

For UCAGCUGUAUCGACCAGAATT against MYL7, the median seed-adjusted z-score is -1.21 (active).

On to GAUGAUACCAGGCAUAUAATT against USP15, for which the median seed-adjusted z-score is -0.405.

For “GCAUAGGAUUCAUUGAGUUTT against NME1”, the median seed-adjusted z-score is 0.188.

In the case of GUGUCUCAGGGAUAGGUAATT against MICAL2, the median seed-adjusted z-score is -0.0224.

For the sequence GAAGGUGGAUUGCAACAAATT against GPX6, the median seed-adjusted z-score is 0.35.

With GAACAACCCUAACCCAAGATT against ITGAM, the median seed-adjusted z-score was -1.56 (active).

With UCCUCAAGAGUUCACCUAUTT against FCRL2, the median seed-adjusted z-score is -0.294.

ACAUUGAACGUCCCACGUATT against TUBA3E: the median seed-adjusted z-score was -0.35.

Regarding GAGGAUUACUAAUUGAUCUTT against CHM, the median seed-adjusted z-score was 0.743.

GAGUUGAAGUUAAAGUAAATT against MORF4: the median seed-adjusted z-score is 0.0121.

Consider CAAGGGUAUUAUUCGAGUUTT against PPP1R3A, for which the median seed-adjusted z-score was -0.241.

For the sequence GAGGCGCACUUCAAGCAUATT against CENTA1, the median seed-adjusted z-score is -0.555.

In the case of GUGCAUGUAUGAAGCCGAATT against NDUFB10, the median seed-adjusted z-score is -0.39.

With GCACUUAUAUGACAGCGAATT against SIM1, the median seed-adjusted z-score was -0.0177.

As for AGUUCAUGCAAGAUCCAAUTT against BAT1, the median seed-adjusted z-score was -1.49 (active).

In the case of GGACUACAAAGUCGACCAATT against NDUFB10, the median seed-adjusted z-score is -0.39.

In the case of UGAAGACCCAGAGAUGUAATT against PTN, the median seed-adjusted z-score is -0.174.

GUCUAGAUGAUCACAAGUATT against PSMD1: the median seed-adjusted z-score was -1.61 (active).

For the sequence GCAAAGGCCUUGUACGUCATT against USP10, the median seed-adjusted z-score is 0.182.

For the sequence GAUGAUAUUUAUUCACCAATT against ZBTB25, the median seed-adjusted z-score was 0.

In the case of CCAGUUUCAUUAUACAUCATT against ZNF211, the median seed-adjusted z-score was -0.173.

Regarding CCGUAUGAAUGUAAGUAUUTT against ZNF441, the median seed-adjusted z-score is 0.578.

On to CGCUGGACUUCGUCAAGAATT against KCNC4, for which the median seed-adjusted z-score was -0.433.

CGAUUUAUCCGAUGCCCUUTT against CD99: the median seed-adjusted z-score is 0.

On to CCUCAGCUUUUACAGCAAATT against RAD23A, for which the median seed-adjusted z-score is -1.13 (active).

As to ACAUGGACAAUGCCGCAGATT against HSPBP1, the median seed-adjusted z-score is 0.368.

Regarding CAUUGUAGAUUACUCAGAATT against RHOT1, the median seed-adjusted z-score was -0.189.

For CGUUCAGUCCGUCACCCAATT against GATAD2A, the median seed-adjusted z-score is -0.715.

In the case of GUUGAGCCCUUGUAUAUUATT against UBE2C, the median seed-adjusted z-score is 0.
